Measurements reported in PubChem BioAssay (NCI).
Compounds without any hit were thinned out: in the full panel of roughly 79,000, 15% have a hit. A number with no mark means an inactive call. Calls of active or inactive are those of the source. Rule as the data show it: active = growth inhibition above about 70%; inactive = the rest.

Assays:
[1] = NCI Yeast Anticancer Drug Screen. Data for the wt1 strain (AID 149);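 also: 0% = growth of vehicle-treated wt1 cultures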; conditions: S. cerevisiae wt1 strain (SPY 50644) growth inhibition, stronger effect = higher value
Outline: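 Measured: growth of wt1 yeast under compound versus vehicle treatment, reported as inhibition.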

[2] = NCI Yeast Anticancer Drug Screen. Data for the rad50EPP+ strain (AID 151);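 also: 0% = growth of vehicle-treated control cultures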; conditions: S. cerevisiae rad50 mutant strain, stronger effect = higher value
Outline: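 Compounds were applied to the rad50EPP+ yeast strain, which bears a defined DNA repair alteration, and growth inhibition was determined relative to vehicle-treated cultures.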

[3] = NCI Yeast Anticancer Drug Screen. Data for the mgt1 strain (AID 153); conditions: S. cerevisiae mgt1 mutant growth inhibition, stronger effect = higher value
Outline: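 Strain: mgt1 yeast, one of a set carrying defined DNA damage repair or cell cycle control alterations. Compound-treated growth compared with vehicle.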

[4] = NCI Yeast Anticancer Drug Screen. Data for the rad50 strain (AID 155);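 also: 0% = growth of vehicle-only cultures of the same strain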; conditions: S. cerevisiae rad50 strain growth inhibition, stronger effect = higher value
Outline: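 Growth of the mutant yeast was measured after compound exposure and referenced to vehicle-treated cultures.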

[5] = NCI Yeast Anticancer Drug Screen. Data for the rad14 strain (AID 159);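 also: 0% = growth of vehicle-treated control cultures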; conditions: S. cerevisiae rad14 strain growth inhibition, stronger effect = higher value
Outline: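 Here, inhibition of yeast growth was measured after compound exposure, using a strain with a genetic defect in DNA damage repair and vehicle-treated cultures as the reference.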

[6] = NCI Yeast Anticancer Drug Screen. Data for the sgs1 mgt1 strain (AID 161);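 also: 0% = growth of cultures given vehicle only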; conditions: S. cerevisiae sgs1 mgt1 strain, stronger effect = higher value
Outline: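 Test agents were incubated with a DNA-repair-mutant yeast strain. Growth was then read and compared against vehicle-treated controls.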

[7] = NCI Yeast Anticancer Drug Screen. Data for the CLN2oe strain (AID 163);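 also: 0% = growth of vehicle-only control cultures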; conditions: S. cerevisiae CLN2oe strain, stronger effect = higher value
Outline: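 Growth of a genetically modified yeast strain is measured after compound exposure and compared with cultures given vehicle alone.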

[8] = NCI Yeast Anticancer Drug Screen. Data for the bub3 strain (AID 167); conditions: S. cerevisiae bub3 mutant strain, stronger effect = higher value
Outline: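 Whole-cell yeast assay. The mutant strain was incubated with compounds, and growth inhibition was determined by comparison with vehicle-treated cells.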

[9] = NCI Yeast Anticancer Drug Screen. Data for the wt2 strain (AID 169);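 also: 0% = growth of vehicle-treated yeast cultures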; conditions: S. cerevisiae wt2 strain growth inhibition, stronger effect = higher value
Outline: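 This strain belongs to a panel of yeast strains with defined genetic alterations in DNA damage repair or cell cycle control. Compounds are applied, and growth inhibition is measured against vehicle-treated cultures.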

[10] = NCI Yeast Anticancer Drug Screen. Data for the mlh1 strain (AID 171);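 also: 0% = growth of vehicle-treated control cultures of the same strain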; conditions: S. cerevisiae mlh1 strain growth inhibition, stronger effect = higher value
Outline: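 Growth of the mutant yeast strain after compound exposure, expressed as inhibition relative to vehicle-only controls.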

[11] = NCI Yeast Anticancer Drug Screen. Data for the sgs1 strain (AID 173);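 also: 0% = growth of vehicle-only control cultures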; conditions: S. cerevisiae sgs1 mutant, stronger effect = higher value
Outline: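 Growth of a yeast strain bearing a defined genetic alteration is measured after compound treatment. Inhibition is expressed relative to vehicle-only controls.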

[12] = NCI Yeast Anticancer Drug Screen. Data for the mlh1 rad18 strain (AID 175); conditions: S. cerevisiae mlh1 rad18 strain growth inhibition, stronger effect = higher value
Outline: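 Read-out is yeast growth inhibition, calculated against vehicle-only controls. The compound was applied to a strain engineered with DNA damage repair alterations.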

[13] = NCI Yeast Anticancer Drug Screen. Data for the rad18 strain (AID 177); conditions: S. cerevisiae rad18 mutant growth inhibition, stronger effect = higher value
Outline: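 Growth of the mutant yeast strain after compound exposure, normalised to vehicle-only cultures.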

[14] = NCI Yeast Anticancer Drug Screen. Data for the mec2-1 strain (AID 157); conditions: S. cerevisiae mec2-1 strain, stronger effect = higher value
Outline: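 Strain: mec2-1 (DNA repair/cell cycle alteration). Compound exposure, then growth measured; inhibition expressed relative to vehicle.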

[15] = NCI Yeast Anticancer Drug Screen. Data for the cln2 rad14 strain (AID 165);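 also: 0% = growth equal to vehicle treated cultures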; conditions: S. cerevisiae cln2 rad14 strain, stronger effect = higher value
Outline: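 Compounds are applied to the cln2 rad14 yeast strain, and growth is then compared with that of vehicle-treated cultures to give inhibition.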

[16] = at 5.0 µM (retest, dose inferred, filed as 0.5)
[17] = at 50.0 µM (retest, dose inferred, filed as 5.0)

N=c1oc2ccccc2cc1-c1nc2ccccc2[nH]1
growth inhibition ([1]; at 1.2 µM): 1% | growth inhibition ([1]; at 3.7 µM): 9% | growth inhibition ([1]; at 11.0 µM): 15% | growth inhibition ([1]; at 33.0 µM): 28% | growth inhibition ([1]; at 100.0 µM): 45% | growth inhibition ([2]; at 1.2 µM): 30% | growth inhibition ([2]; at 3.7 µM): 48% | growth inhibition ([2]; at 11.0 µM): 58% | growth inhibition ([2]; at 33.0 µM): 85% (active) | growth inhibition ([2]; at 100.0 µM): 91% (active) | growth inhibition ([3]; at 1.2 µM): 13% | growth inhibition ([3]; at 3.7 µM): 11% | growth inhibition ([3]; at 11.0 µM): 24% | growth inhibition ([3]; at 33.0 µM): 43% | growth inhibition ([3]; at 100.0 µM): 79% (active) | growth inhibition ([4]; at 1.2 µM): 15% | growth inhibition ([4]; at 3.7 µM): 18% | growth inhibition [4, 16]: 7% | growth inhibition ([4]; at 11.0 µM): 31% | growth inhibition ([4]; at 33.0 µM): 64% | growth inhibition [4, 17]: 85% (active) | growth inhibition ([4]; at 50.0 µM): 70% | growth inhibition ([4]; at 100.0 µM): 88% (active) | growth inhibition ([5]; at 1.2 µM): 5% | growth inhibition ([5]; at 3.7 µM): 11% | growth inhibition ([5]; at 11.0 µM): 25% | growth inhibition ([5]; at 33.0 µM): 39% | growth inhibition ([5]; at 100.0 µM): 88% (active) | growth inhibition [6, 16]: 13% | growth inhibition [6, 17]: 62% | growth inhibition ([6]; at 50.0 µM): 47.8% | growth inhibition ([7]; at 1.2 µM): 6% | growth inhibition ([7]; at 3.7 µM): -21% | growth inhibition ([7]; at 11.0 µM): 12% | growth inhibition ([7]; at 33.0 µM): 25% | growth inhibition ([7]; at 100.0 µM): 47% | growth inhibition ([8]; at 1.2 µM): -13% | growth inhibition ([8]; at 3.7 µM): -12% | growth inhibition [8, 16]: 23% | growth inhibition ([8]; at 11.0 µM): -3% | growth inhibition ([8]; at 33.0 µM): 9% | growth inhibition [8, 17]: 56% | growth inhibition ([8]; at 50.0 µM): 33.8% | growth inhibition ([8]; at 100.0 µM): 57% | growth inhibition ([9]; at 1.2 µM): -31% | growth inhibition ([9]; at 3.7 µM): -29% | growth inhibition ([9]; at 11.0 µM): -13% | growth inhibition ([9]; at 33.0 µM): 47% | growth inhibition ([9]; at 100.0 µM): 80% (active) | growth inhibition ([10]; at 1.2 µM): 0% | growth inhibition ([10]; at 3.7 µM): 3% | growth inhibition ([10]; at 11.0 µM): 17% | growth inhibition ([10]; at 33.0 µM): 42% | growth inhibition ([10]; at 100.0 µM): 82% (active) | growth inhibition ([11]; at 1.2 µM): 15% | growth inhibition ([11]; at 3.7 µM): 28% | growth inhibition ([11]; at 11.0 µM): 41% | growth inhibition ([11]; at 33.0 µM): 59% | growth inhibition ([11]; at 100.0 µM): 82% (active) | growth inhibition [12, 16]: 6% | growth inhibition [12, 17]: 84% (active) | growth inhibition ([12]; at 50.0 µM): 16.6% | growth inhibition ([13]; at 1.2 µM): 2% | growth inhibition ([13]; at 3.7 µM): 5% | growth inhibition ([13]; at 11.0 µM): 14% | growth inhibition ([13]; at 33.0 µM): 27% | growth inhibition ([13]; at 100.0 µM): 71% (active)

COc1cc(C(C)C(C(=O)O)C(=O)C(=O)O)cc(OC)c1OC (stereo not given)
growth inhibition ([1]; at 1.2 µM): 0% | growth inhibition ([1]; at 3.7 µM): 2% | growth inhibition ([1]; at 11.0 µM): 3% | growth inhibition ([1]; at 33.0 µM): 4% | growth inhibition ([1]; at 100.0 µM): 5% | growth inhibition ([2]; at 1.2 µM): -3% | growth inhibition ([2]; at 3.7 µM): -7% | growth inhibition ([2]; at 11.0 µM): -4% | growth inhibition ([2]; at 33.0 µM): -8% | growth inhibition ([2]; at 100.0 µM): 1% | growth inhibition ([3]; at 1.2 µM): 1% | growth inhibition ([3]; at 3.7 µM): 2% | growth inhibition ([3]; at 11.0 µM): 2% | growth inhibition ([3]; at 33.0 µM): 1% | growth inhibition ([3]; at 100.0 µM): 21% | growth inhibition ([4]; at 1.2 µM): 3% | growth inhibition ([4]; at 3.7 µM): 3% | growth inhibition [4, 16]: -41% | growth inhibition ([4]; at 11.0 µM): 4% | growth inhibition ([4]; at 33.0 µM): 5% | growth inhibition [4, 17]: -9% | growth inhibition ([4]; at 50.0 µM): 0.85% | growth inhibition ([4]; at 100.0 µM): 4% | growth inhibition ([14]; at 1.2 µM): -5% | growth inhibition ([14]; at 3.7 µM): -3% | growth inhibition [14, 16]: 7% | growth inhibition ([14]; at 11.0 µM): -3% | growth inhibition ([14]; at 33.0 µM): -2% | growth inhibition [14, 17]: -4% | growth inhibition ([14]; at 50.0 µM): 9.9% | growth inhibition ([14]; at 100.0 µM): 0% | growth inhibition [6, 16]: -5% | growth inhibition [6, 17]: 2% | growth inhibition ([6]; at 50.0 µM): -3.75% | growth inhibition ([7]; at 1.2 µM): 2% | growth inhibition ([7]; at 3.7 µM): 5% | growth inhibition ([7]; at 11.0 µM): 4% | growth inhibition ([7]; at 33.0 µM): 5% | growth inhibition ([7]; at 100.0 µM): 7% | growth inhibition [15, 16]: 10% | growth inhibition [15, 17]: 76% (active) | growth inhibition ([15]; at 50.0 µM): -22.4% | growth inhibition ([8]; at 1.2 µM): 1% | growth inhibition ([8]; at 3.7 µM): -1% | growth inhibition [8, 16]: 4% | growth inhibition ([8]; at 11.0 µM): -6% | growth inhibition ([8]; at 33.0 µM): -3% | growth inhibition [8, 17]: 11% | growth inhibition ([8]; at 50.0 µM): 44.6% | growth inhibition ([8]; at 100.0 µM): -2% | growth inhibition ([9]; at 1.2 µM): 1% | growth inhibition ([9]; at 3.7 µM): 0% | growth inhibition ([9]; at 11.0 µM): 2% | growth inhibition ([9]; at 33.0 µM): -1% | growth inhibition ([9]; at 100.0 µM): 2% | growth inhibition ([10]; at 1.2 µM): 0% | growth inhibition ([10]; at 3.7 µM): 0% | growth inhibition ([10]; at 11.0 µM): 2% | growth inhibition ([10]; at 33.0 µM): 3% | growth inhibition ([10]; at 100.0 µM): 6% | growth inhibition ([11]; at 1.2 µM): -1% | growth inhibition ([11]; at 3.7 µM): -1% | growth inhibition ([11]; at 11.0 µM): 0% | growth inhibition ([11]; at 33.0 µM): 2% | growth inhibition ([11]; at 100.0 µM): 6% | growth inhibition [12, 16]: -3% | growth inhibition [12, 17]: 41% | growth inhibition ([12]; at 50.0 µM): 44.9% | growth inhibition ([13]; at 1.2 µM): -5% | growth inhibition ([13]; at 3.7 µM): -2% | growth inhibition ([13]; at 11.0 µM): -4% | growth inhibition ([13]; at 33.0 µM): 1% | growth inhibition ([13]; at 100.0 µM): 9%
